Source: PubChem BioAssay (NCI)
Compounds without any hit were thinned out: in the full panel of roughly 83,000, 20% have a hit.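 Testing used 96-well plates and a 48-hour single-concentration exposure. Example: -40 means 40% of the starting cells died.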 Unmarked numbers belong to inactive results. Calls of active or inactive are those of the source. How the source made its calls: active means growth percent below 10; inactive means the rest.

Tests used:
Assay in all cases: NCI-60 one-dose screen, 48 h (100 = growth as untreated, 0 = no growth, -100 = all killed)
T-47D breast = conditions: 10 µM
BT-549 breast = conditions: 10 µM unless noted
MDA-MB-435 melanoma = conditions: 10 µM unless noted
SW-620 colon = conditions: 10 µM unless noted
MCF7 breast = conditions: 10 µM unless noted
HCT-116 colon = conditions: 10 µM unless noted
HCC-2998 colon = conditions: 10 µM unless noted
KM12 colon = conditions: 10 µM unless noted

| Compound | growth (T-47D breast) | growth (BT-549 breast) | growth (MDA-MB-435 melanoma) | growth (SW-620 colon) | growth (MCF7 breast) | growth (HCT-116 colon) | growth (HCC-2998 colon) | growth (KM12 colon) |
| --- | --- | --- | --- | --- | --- | --- | --- | --- |
| OC[C@@H](O)[C@@H](O)CO | 103% | 101% | 100% | 98.4% | 99.9% | 102% | 102% | 105% |
| Nc1nc(N)c(N=Nc2c(Br)cc(S(N)(=O)=O)cc2Br)c(N)n1 | 88.6% | 100% | 48.3% | 98% | 68.6% | 103% | 100% | 61.3% |
| CC1=C(C/C=C(\C)CCC[C@H](C)CCC[C@H](C)CCCC(C)C)C(=O)c2ccccc2C1=O | 110% | 96.7% | 108% | 104% | 108% | 98.8% | 108% | 105% |
| O=C1CCC(N2C(=O)c3cccc(NCCOCCOCCNC(=O)c4cc5c(o4)C(=O)c4ccccc4C5=O)c3C2=O)C(=O)N1 (stereo unspecified) | 4.87% (active) | -89.3% (active) | -92.1% (active) | -19.3% (active) | -61.3% (active) | -16.1% (active) | -61.7% (active) | -8.32% (active) |
| COc1ccc(/C=C2\CN(Cc3cn(CCCNc4ccnc5cc(Cl)ccc45)nn3)C/C(=C\c3ccc(OC)cc3)C2=O)cc1 | 102% | 44.3% | 60.2% | 46.4% | 43.5% | 44.5% | 95.1% | 45.4% |
| Cc1cccc2c(=O)c3c(sc12)c(NCCCN)nc1ccccc13 | 43.9% | 65.9% | -75.4% (active) | -72% (active) | -78.9% (active) | -92% (active) | -30.9% (active) | -64.4% (active) |
| COc1ccc(Nc2nc(NCCNc3ccnc4cc(Cl)ccc34)nc(N3CCOCC3)n2)cc1 | 110% | 83.7% | 11.1% | 27.2% | 56.2% | 41.8% | 0.682% (active) | 51.5% |
| O=C1NC(=O)C(CSc2ccccc2)(c2ccccc2)N1 (stereo unspecified) | 93.4% | 100% | 112% | 106% | 101% | 102% | 96.4% | 113% |
| COc1ccc(C2CC(c3cc(OC)c(OC)c(OC)c3)=NN2c2ccc(S(N)(=O)=O)cc2)cc1 (stereo unspecified) | 55.9% | 83.9% | 66.2% | 67.9% | 57% | 48.2% | 79.7% | 63.5% |
| COc1ccc(Cn2c(Br)c3c(c2-c2cc(OC)c(OC)c(OC)c2)CCc2sc(N)nc2-3)cc1 | 59.7% | 44.2% | -40.1% (active) | 19% | 10.1% | 6.12% (active) | 12.4% | 27.2% |
| COC(=O)[C@H]1CCCN1C(=O)[C@H]1CCCN1C(=O)[C@@H](Cc1c[nH]c2ccccc12)NC(=S)Nc1cc(C(F)(F)F)cc(C(F)(F)F)c1 | 50.2% | 91.9% | 31.6% | 64.2% | 26.1% | 39.5% | 31.8% | 37.2% |
| NC(=O)c1cccc(-n2ccc3cc(NC(=O)Nc4ccc(Cl)c(Cl)c4)ccc32)n1 | 49.3% | 65.8% | 61% | 94.2% | 57.7% | 71.9% | 97.7% | 55.5% |
| CN1CCN(c2ccc3nc(-c4ccc5nc(-c6ccc(C(F)(F)F)cc6)[nH]c5c4)[nH]c3c2)CC1 | 57.9% | 84.6% | 49.8% | 1.32% (active) | 4.4% (active) | 21.1% | 87.2% | 49.7% |
| CN1CCN(CCCn2c3c(sc4ncccc43)c(=O)n3nnc(-c4ccccc4)c23)CC1 | 113% | 93.5% | 97.9% | -44.5% (active) | -90.6% (active) | -92.6% (active) | 99.2% | -32.1% (active) |
| Nc1nc(N)c(C=Nc2ccc(Br)cc2)c(Nc2ccc(Br)cc2)n1 | 76.8% | 69.3% | 84.7% | 99.7% | 72.7% | 78.5% | 83.5% | 86.3% |
| O=[N+]([O-])c1ccc(O)c2ncccc12 | 30.4% | 55.2% | 43.8% | 32.6% | 35.2% | 17.1% | 51.6% | 35.5% |

| Compound | growth (T-47D breast) | growth (BT-549 breast) | growth (MDA-MB-435 melanoma) | growth (SW-620 colon) | growth (MCF7 breast) | growth (HCT-116 colon) | growth (HCC-2998 colon) | growth (KM12 colon) |
| --- | --- | --- | --- | --- | --- | --- | --- | --- |
| COc1cc(C(F)(F)F)ccc1-c1cc(-c2ccc(F)cc2)n[nH]1 | 62.7% | 106% | 96% | 98.3% | 50.4% | 82.2% | 108% | 88.1% |
| O=C1C(Cl)=C(NCCCN2CCOCC2)C(=O)c2ccccc21 | 102% | 97.2% | 63.9% | 79.2% | 74.6% | 97.5% | 91.3% | 91.4% |
| CCOC(=O)C1=C(C)N2C(=NC3=C(CCCC/C3=C\c3cc(OC)c(OC)c(OC)c3)C2c2cc(OC)c(OC)c(OC)c2)S1 (stereo unspecified) | 45.9% | 55.1% | 68.4% | 82.5% | 60.9% | 68% | 85% | 67.5% |
| Cc1nn2c(-c3nc4ccc(Cl)cc4[nH]3)c(-c3ccc(F)cc3)nc2s1 | 91.2% | 102% | 99.7% | 91.2% | 81.2% | 86.3% | 99.2% | 89.4% |
| CN1CCn2c(c(Sc3ccc(C(=O)NO)cc3)c3ccccc32)C1=O | 14.6% | 2.47% (active) | -74.6% (active) | -14.4% (active) | 27.1% | -39.3% (active) | -37.8% (active) | -51.4% (active) |
| Cn1cc(C(=O)NCCC(=N)N)cc1NC(=O)CN=C(N)N | 110% | 99.9% | 111% | 106% | 111% | 92.6% | 88.6% | 104% |
| Brc1ccccc1Nc1ccc2nnc(-c3ccncc3)n2n1 | 80.6% | 107% | 105% | 102% | 84.9% | 94.9% | 113% | 94.1% |
| Cc1ccc(S(=O)(=O)N2C/C(=C\c3cc(F)cc(F)c3)C(=O)/C(=C/c3cc(F)cc(F)c3)C2)cc1 | -0.238% (active) | -16.9% (active) | -76.6% (active) | -47% (active) | -75.4% (active) | -93.9% (active) | -82.6% (active) | -30.6% (active) |
| COc1cccc2c(=O)c3c(sc12)c(NCCN(C)C)nc1ccccc13 | 61.3% | 61.3% | -87.1% (active) | -69.5% (active) | 0.0828% (active) | 11% | 12.2% | -76.7% (active) |
| COc1cc2oc(-c3ccc(O)cc3)cc(=O)c2c(O)c1I | 93.1% | 96.2% | 101% | 109% | 79% | 104% | 105% | 96.5% |
| CCN(C(=O)c1ccc2c3c(cccc13)C=C2)c1ccccc1 | 96% | 107% | 90.9% | 111% | 109% | 97.8% | 123% | 118% |
| Cc1nc2cc(Nc3nc(NCCN)nc(Nc4ccc(F)cc4)n3)ccc2n1Cc1ccccc1 | 69.1% | 90% | 80.4% | 73.9% | 68.8% | 60.3% | 70.6% | 70.6% |
| Cc1nc2cc(Nc3nc(N4CCOCC4)nc(N4CCN(C)CC4)n3)ccc2n1Cc1ccccc1 | 99.6% | 103% | 100% | 104% | 98.8% | 98.2% | 113% | 115% |
| CCC(C)[C@H]1O[C@]2(CC[C@@H]1C)C[C@@H]1C[C@@H](C/C=C(\C)[C@@H](OC3C[C@H](OC)C(O[C@H]4C[C@H](OC)[C@@H](O)[C@H](C)O4)[C@H](C)O3)[C@@H](C)/C=C/C=C3\CO[C@@H]4[C@H](O)C(C)=C[C@@H](C(=O)O1)[C@]34O)O2 (stereo partly specified) | 18.1% | -26.3% (active) | 3.2% (active) | 18.5% | 6.74% (active) | -89.2% (active) | -82.3% (active) | -11.8% (active) |
| C=C(C)CCCC(C)CC#N (stereo unspecified) | 92.7% | 95.9% | 104% | 115% | 99.3% | 97.5% | 104% | 95% |
| Cc1nn(CC(=O)O)c2c1C(=O)CC(C)(C)C2 | 104% | 104% | 106% | 117% | 102% | 92.3% | 98.9% | 109% |
